Screening results from PubChem BioAssay.
The list is not random: actives were taken first. Their share in the collection is about 5.5%.
Integrin act MD – activates integrin-mediated alleviation for muscular dystrophy; alpha7betagal myoblasts, beta-gal FDG fluorescence, 48 h; Potency, µM (top dose mostly 38.3 µM), actives largely listed as activators; hit rate 0.064% among 350,000; AID 624291; further: nearly all actives have a fitted effect of over 60% in size
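alpha7betagal+/- myoblasts (passage 13, 250/well) treated 48 h at 37C with compounds at 1:260 dilution of DMSO stock. Lysed, then beta-galactosidase activity read as FDG fluorescence (ex 480/em 540) after 30 min, with pre-read for autofluorescence.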
Gal4-VP16 FLuc – inhibits Gal4-VP16 luciferase reporter, ROR gamma counter-screen; hit rate 3.5% among 310,000; Drosophila S2 Gal4-VP16 UAS-luciferase, luminescence, 20 h; Potency, µM (top dose mostly 53.6 µM), hits mostly inhibitors;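 further: Gal4-VP16 expression switched on by copper sulfate through the metallothionein promoter; nearly all actives have a fitted effect of over 50% in size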
uPA surface inh – inhibitors of cell surface uPA generation | hit rate 0.31% among 330,000 | Potency, µM (doses to about 38.3 µM), most hits filed as inhibitors | AID 540303 | cell surface uPA generation assay, qHTS; active means well fitted inhibition curve with a large enough effect; inconclusive means small, poorly fitted or top-dose-only effect; inactive means no such curve, though single readings can be large or run the other way; tested in mouse RAW 264.7 cells; further: nearly all actives have a fitted effect of over 55% in size
RORg inh – blocks mouse ROR gamma transcriptional activity | P51450 | Drosophila S2 Gal4-RORgamma UAS-luciferase reporter, 20 h | Potency, µM (top dose mostly 53.6 µM), usual class: inhibitors | hit rate 5.4% among 310,000 | AID 2551; further: nearly all actives have a fitted effect of over 60% in size
Target sequence (P51450 whole entry, looked up, the tested form may be a part): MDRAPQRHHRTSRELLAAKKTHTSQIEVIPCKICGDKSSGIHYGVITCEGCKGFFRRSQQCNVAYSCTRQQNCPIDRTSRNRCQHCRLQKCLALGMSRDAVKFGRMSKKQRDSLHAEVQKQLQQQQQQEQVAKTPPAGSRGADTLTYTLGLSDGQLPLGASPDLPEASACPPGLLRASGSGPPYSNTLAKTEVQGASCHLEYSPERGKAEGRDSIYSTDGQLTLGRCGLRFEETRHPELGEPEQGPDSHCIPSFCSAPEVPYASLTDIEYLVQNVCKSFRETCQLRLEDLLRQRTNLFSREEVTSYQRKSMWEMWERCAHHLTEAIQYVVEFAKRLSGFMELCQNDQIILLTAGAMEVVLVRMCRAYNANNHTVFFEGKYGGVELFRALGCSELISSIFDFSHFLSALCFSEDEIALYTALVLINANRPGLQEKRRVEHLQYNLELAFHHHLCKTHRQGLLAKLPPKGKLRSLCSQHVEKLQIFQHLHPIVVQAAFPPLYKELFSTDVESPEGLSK
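Luciferase reporter read in Schneider cells carrying Gal4-RORγ (mouse) and UAS-Photinus luciferase; cells given compound 1 h before 700 uM copper sulfate induction, then incubated 20 h at ambient temperature.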
Mito fusion act – mitochondrial division inhibition or fusion activation; S. cerevisiae fusion-defective mutant growth rescue, CellTiterGlo 48 h; Potency, µM (highest dose often 46.1 µM), most hits filed as activators; hit rate 0.23% among 320,000; AID 485298; further: nearly all actives have a fitted effect of over 45% in size
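Compounds are tested for their ability to restore growth of mitochondrial fusion-defective yeast strains at non-permissive 37C in YPEG medium over 48 hours. Viability is quantified by luciferase luminescence.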
BCR signal inh – inhibitors of chronic active B-cell receptor signaling | ABC-DLBCL IkBa-CBG/CBR reporter, luminescence ratio, 4 h | Potency, µM (highest dose often 46.1 µM), usual class: inhibitors | hit rate 0.05% among 340,000 | AID 493014; active means well fitted inhibition curve with a large enough effect in the signal ratio, with a control signal flat, not every such curve was filed as active; inconclusive means small, poorly fitted or top-dose-only effect, or effect the other way, or a change in a side signal; the % refers to the signal ratio
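TMD8 ABC-DLBCL cells carrying doxycycline-inducible green luciferase fused to IkappaBalpha plus unfused red luciferase were exposed to compounds (up to 46 uM) for 4 hrs at 37C. Activity came from the overlap-corrected green/red luminescence ratio.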
Each line names hits and unclear results; the compound was inactive in the other large screens; ! = a repeat was not active. Unless noted, the call rests on the fitted dose curve; in most records, active means well fitted curve in the direction sought with a large enough effect; inconclusive means small, poorly fitted or top-dose-only effect, or another doubt; inactive means no such curve, though single readings can be large; an effect the other way counts as inactive or inconclusive.

Nc1nc(N)c2cc(Sc3ccc4ccccc4c3)ccc2n1	Gal4-VP16 FLuc inconclusive, uPA surface inh 2µM, RORg inh inconclusive, BCR signal inh inconclusive
COc1cc(C(=O)Oc2ccc3c(OC)c4ccoc4nc3c2OC)cc(OC)c1OC	none (no result: Integrin act MD, uPA surface inh, Mito fusion act, BCR signal inh)
COc1cc(/C=C/[N+](=O)[O-])ccc1OCc1cccc(C(=O)O)c1	RORg inh 7.08µM, BCR signal inh inconclusive
Cc1[nH]n(-c2ccccc2)c(=O)c1/C=N/n1c(C)nc2ccccc2c1=O	Gal4-VP16 FLuc inconclusive, RORg inh 5.6µM, BCR signal inh inconclusive
CCOC(=O)c1c(NC(=O)C2C3C=CC(CC3)C2C(=O)O)sc(C)c1CC (stereo unspecified)	Mito fusion act 7.1µM
O=C1NC(=Nc2ccccc2)SC1Cc1ccccc1 (stereo unspecified)	BCR signal inh inconclusive
Cc1ccc(S(=O)(=O)NCC(=O)N/N=C/c2ccc(Cl)cc2Cl)cc1	Gal4-VP16 FLuc inconclusive, RORg inh inconclusive
O=C(NN=C1CCN(Cc2ccccc2)CC1)c1cc2ccccc2cc1O	none
COC(=O)[C@@]1(C)[C@H]2C(=O)N(Cc3ccccc3)C(=O)[C@H]2[C@H]2CN=C(SCc3ccc(C)cc3)N21	none (no result: Gal4-VP16 FLuc, RORg inh, Mito fusion act)
Cc1ccc2c(Cl)cc(Cl)c(OCC(=O)NCc3ccco3)c2n1	Gal4-VP16 FLuc 11µM, RORg inh 7.1µM (no result: Integrin act MD, uPA surface inh)
Clc1ccc(N2CCN(Cc3c[nH]c4ncccc34)CC2)cc1	Mito fusion act 7.31µM! (no result: Integrin act MD)
Cn1ccc2c(OCC(=O)Nc3ccc(OC(F)(F)F)cc3)cccc2c1=O	none (no result: Integrin act MD, Gal4-VP16 FLuc, uPA surface inh, RORg inh, Mito fusion act)
Cc1cc(C(=O)N/N=C/c2ccc(-c3ccc(C)c(Cl)c3)o2)n[nH]1	RORg inh inconclusive, BCR signal inh inconclusive
O=C(/C=C/c1ccco1)N(c1ccccn1)c1ccccn1	none
N#Cc1ccsc1NC(=O)CN1CCCCCC1	none
O=C(Cc1ccccc1)Nc1ncccn1	none (no result: Gal4-VP16 FLuc, RORg inh)
CCOC(=O)c1c(NC(=O)CNCCO)sc(C)c1C	RORg inh inconclusive
O=C(CSc1nnc(NC(=O)c2cccc(F)c2)s1)NCC1CCCO1 (stereo unspecified)	uPA surface inh inconclusive
CCOC(=O)N/N=C\c1ccc([N+](=O)[O-])s1	none
CCCCn1c(N)c(N(C)C(=O)c2ccccc2Oc2ccccc2)c(=O)[nH]c1=O	Integrin act MD inconclusive (no result: Gal4-VP16 FLuc, RORg inh)
O=C(O)C(c1ccccc1)N1C(=O)/C(=C/c2cccs2)SC1=S (stereo unspecified)	BCR signal inh inconclusive
CN(Cc1ccccc1)C(=O)CCCn1c(=O)c2cccn2c2cccnc21	Integrin act MD inconclusive, BCR signal inh inconclusive
CCOc1cccc2sc(N(CCCN(C)C)C(=O)c3ccc(S(=O)(=O)N(CC)Cc4ccccc4)cc3)nc12	Integrin act MD inconclusive, Gal4-VP16 FLuc 22µM, RORg inh inconclusive, BCR signal inh inconclusive
Cn1cc(/C=N/NC(=O)c2ccccc2O)c2ccccc21	Gal4-VP16 FLuc 0.891µM, RORg inh 0.562µM, BCR signal inh inconclusive
CC(C)C[C@H](NC(=O)c1[nH]cnc1C(=O)N[C@@H](Cc1ccccc1)C(=O)OC(C)(C)C)C(=O)OCc1ccccc1	Gal4-VP16 FLuc inconclusive, RORg inh 7.9µM, BCR signal inh inconclusive
COCCOC(=O)C1=C(C)N(c2ccccc2)C(=O)NC1c1cccc([N+](=O)[O-])c1 (stereo unspecified)	Gal4-VP16 FLuc 18µM, RORg inh inconclusive
O=C(CCc1ccccc1)NCCSCc1c(F)cccc1Cl	Gal4-VP16 FLuc 7.94µM, RORg inh inconclusive
COc1ccc(C2=NC(c3ccc(Cl)cc3)C(c3ccc(Cl)cc3)N2C(=O)N2CCNC(=O)C2)c(OC(C)C)c1 (stereo unspecified)	RORg inh inconclusive (no result: Integrin act MD, uPA surface inh, Mito fusion act, BCR signal inh)
CC(=O)O[C@@H]1CC[C@@]2(C)[C@H](C1)[C@H](OC(C)=O)C[C@@H]1[C@@H]2C[C@H]2[C@@H]3CN4C[C@H](C)CC[C@H]4[C@H](C)[C@H]3CC[C@@]12O	none (no result: Integrin act MD, uPA surface inh, Mito fusion act, BCR signal inh)
COc1ccc(NC(=S)NCCCc2ccccc2)cc1	Gal4-VP16 FLuc 13µM, RORg inh 3.5µM
COc1ccc(C(=O)N(C)Cc2cnn(Cc3ccccc3)c2)cc1S(=O)(=O)N1CCOCC1	uPA surface inh 2µM, BCR signal inh inconclusive (no result: Gal4-VP16 FLuc, RORg inh)
COc1ccc(N2CCN(C(=S)NC(=O)c3cccs3)CC2)c([N+](=O)[O-])c1	Gal4-VP16 FLuc 1.4µM, RORg inh 0.32µM, BCR signal inh inconclusive
COc1ccc(S(=O)(=O)NC(CC(=O)NCC2CCCO2)c2ccco2)cc1 (stereo unspecified)	Gal4-VP16 FLuc 22µM
O=C(NCc1ccc(F)cc1)C(Cc1ccccc1)n1cccc1 (stereo unspecified)	none
